Consider 16 compounds from PubChem BioAssay AID2113 (National Center for Advancing Translational Sciences (NCATS), 2009).

Where “and” joins values, the source holds several entries; their conditions need not be identical. Equal entries are not always repeated. Records with an inconclusive call do not appear. Values without a mark were called inactive. Calls of active or inactive are those of the source. Calls follow the shape of the dose curve; as a rule, active = well fitted curve in either direction with a large enough effect; inconclusive = small, poorly fitted or top-dose-only effect; inactive = no such curve, though single readings can be large or run the other way.
Potency is read from the fitted curve at half-maximal effect.

For this assay, the target named is Lysosomal alpha-glucosidase (Homo sapiens) (UniProt P10253). Briefly: Confirmation of Inhibitors and Activators of Human alpha-Glucosidase From Spleen Homogenate.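 As to Potency: fluorescence of 4-methylumbelliferone released from a fluorogenic glucopyranoside substrate at pH 5.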 As to activity change, both directions: 0% is about no effect. Conditions: alpha-glucosidase enzyme activity; series mostly up to 60.5 µM; activity change, both directions: at the top concentration. The method, boiled down: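 Fluorogenic assay using human spleen homogenate (1 ug) as enzyme source with 1 mM 4-methylumbelliferyl-alpha-D-glucopyranoside, pH 5.0 citrate buffer, 40 min at 37 C. 4-MU read (Ex 365/Em 440) after NaOH/glycine stop; AC50 from Hill fits.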
Turning to `Nc1cccc(S(=O)(=O)N2CCOCC2)c1`, the “activity change, both directions” value is 3.24%.

For the compound `CCc1sc(-c2cc3cccc(OC)c3oc2=O)nc1-c1ccccc1`, the “activity change, both directions” value is 3.75%.

Consider `Cc1sc(-c2cc3ccccc3oc2=O)nc1-c1ccc(Cl)cc1`, for which the “activity change, both directions” value is 11%.

For the compound `O=C(NCCCN1CCOCC1)c1cccs1`, the “activity change, both directions” value is 2.54% [at 31.5 µM].

Consider `CC(=O)c1ccc(N2CCN(S(=O)(=O)c3ccc4c(c3)CC(=O)N4)CC2)cc1`, for which the Potency was 1.03 µM [inhibitor] (active) and 520 nM [inhibitor] (active) and 2.06 µM [inhibitor] (active).

`N#Cc1c(-c2cccs2)cc(-c2cccnc2)nc1N`: the “activity change, both directions” value was 27.4% [at 31.5 µM].

As to `CC(=O)c1ccc(N2CCN(S(=O)(=O)c3ccc4c(c3)n(C)c(=O)n4C)CC2)cc1`, the “activity change, both directions” value was 0.0126%.

As to `Cn1c2c(c(=O)n(C)c1=O)CN(CC1CCCO1)CN2` (stereo unspecified), the “activity change, both directions” value is 6.19% [at 31.5 µM].

With `Cc1sc(-c2cc3ccccc3oc2=O)nc1-c1ccccc1`, the “activity change, both directions” value was 26.5%.

For `COc1ccc(CCc2c[nH]c(=O)c3cncnc23)cc1OC`, the “activity change, both directions” value is 0.974%.

Take `COc1ccc(C#Cc2c[nH]c(=O)c3cncnc23)cc1OC`: the “activity change, both directions” value was -4.96%.

As to `Cc1ccc(S(=O)(=O)N2CCN(C(=O)C3COc4ccccc4O3)CC2)cc1C` (stereo unspecified), the “activity change, both directions” value was -17.9%.

In the case of `CN(CCO)S(=O)(=O)c1ccc2c(c1)C(=NN)c1cc(S(=O)(=O)N(C)CCO)ccc1-2`, the “activity change, both directions” value was -3.45%.

Consider `COc1ccc(/C=C/c2nnc(NC(=O)COc3ccc(Cl)cc3)s2)cc1`, for which the “activity change, both directions” value is -1.2%.

For `CC(=O)c1ccc(S(=O)(=O)N2CCOCC2)cc1`, the “activity change, both directions” value was -1.31%.

As for `COc1ccc(C(=O)NC2(C(F)(F)F)C(=O)Nc3c2c(=O)[nH]c(=O)n3CCc2ccc(OC)c(OC)c2)cc1` (stereo unspecified), the “activity change, both directions” value was -0.6% [at 31.5 µM].
